Values without a mark were called inactive. How the calls were made is not given here. Where a SMILES comes first, the peptide text is derived from it. The star is where a group is joined. Boc = CC(C)(C)OC(=O)*
Each molecule was assayed against Pantothenate synthetase (Mycobacterium tuberculosis (strain ATCC 25618 / H37Rv)) (UniProt P9WIL5) (assay: Recombinant Mtb pantothenate synthetase (PanC) inhibitors, coupled enzyme, confirmatory (AID 375;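 further: 0% = full reaction with vehicle and 100% = no enzyme background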)). Details: coupled enzyme assay; at 10 µM, active compounds read high.
Sequence of Pantothenate synthetase (Mycobacterium tuberculosis (strain ATCC 25618 / H37Rv)) (P9WIL5 whole entry, looked up): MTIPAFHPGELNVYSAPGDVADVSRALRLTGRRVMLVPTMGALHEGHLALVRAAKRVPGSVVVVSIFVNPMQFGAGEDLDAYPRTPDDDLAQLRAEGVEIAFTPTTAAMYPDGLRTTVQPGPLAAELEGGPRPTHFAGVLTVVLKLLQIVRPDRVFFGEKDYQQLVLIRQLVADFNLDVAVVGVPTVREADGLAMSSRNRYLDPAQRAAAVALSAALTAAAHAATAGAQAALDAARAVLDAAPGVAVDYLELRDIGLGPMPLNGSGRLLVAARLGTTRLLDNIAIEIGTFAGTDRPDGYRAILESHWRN
With `CCCC(=O)C1=C(N(C)c2ccccc2)CC(C)(C)C(C(=O)OC)C1=O` (stereo not given) the inhibition was 1%.
With `CCOC(=O)c1c(C)oc2c1c1c(c3ccccc32)OCN(Cc2cccnc2)C1` the inhibition was 6%.
In the case of `COc1ccc(OC)c(C2C(C(=O)Nc3ccc(F)cc3)=C(C)Nc3nc(CCCO)nn32)c1` (stereo not given), the inhibition is reported as 5%.
For `c1ccc(OCc2nc(-c3ccccc3)no2)cc1`, the inhibition was 0%.
Work on `CCOC(=O)Cn1nnnc1C(C(C)C)N(Cc1cc2c(C)cc(C)cc2[nH]c1=O)C1CCCC1` (stereo not given) yielded an inhibition of 0%.
`CCN(CC)S(=O)(=O)c1cccc2c(N(C)C)cccc12` showed an inhibition of 0%.
Molecule `COC(=O)c1cccc(NC(=O)CSc2nnc(COc3ccc(C#N)cc3)n2-c2ccccc2)c1` has an inhibition of 2%.
For `CCOC(=O)C1C(=O)OC(C)(C)C1C(C)C(=O)c1ccc(OC)cc1` (stereo not given), the inhibition was 0%.
`O=C(Nc1ccc2c(c1)nc1n2CCSC1)c1ccccc1` was tested, and the inhibition was 0%.
`O=C(c1cnc2n(c1=O)CCS2)N(C1CCCCC1)C1CCCCC1` showed an inhibition of 0%.
`CCCCCCC(c1c(C)n(C)n(-c2ccccc2)c1=O)c1c(C)n(C)n(-c2ccccc2)c1=O` showed an inhibition of 0%.
In the case of `Cc1ccc(S(=O)(=O)N2CCC(C(=O)N[C@@H](Cc3ccccc3)C(=O)O)CC2)cc1`, the inhibition is reported as 0%.
Molecule `COc1cccc(-n2c(C)nc3c(cnn3-c3ccc(C)cc3)c2=O)c1` has an inhibition of 3%.
`O=c1oc2ccccc2c(O)c1CN1CCCCC1` gave an inhibition of 0%.
Molecule `CCOC(=O)N1CCN(CC(=O)Nc2cc(C)nn2-c2nc3ccccc3s2)CC1` has an inhibition of 0%.
`CCOC(=O)C1CCN(C(=O)CSc2cc(=O)n(CC)c3ccccc23)CC1` was tested, and the inhibition was 4%.
With `O=c1cc(CSc2nnnn2-c2ccccc2)nc2scc(-c3ccccc3)n12` the inhibition was 3%.
For `CCOCCCNC(=O)C1CCN(S(=O)(=O)N(CC(C)C)CC(C)C)CC1`, the inhibition was 0%.
Molecule `c1ccc(CSc2nnc(-c3cccs3)n2Cc2ccco2)cc1` has an inhibition of 0%.
`Cc1cccc(N(CC(N)=O)S(C)(=O)=O)c1C` showed an inhibition of 0%.
Work on `COc1ccc(CC(=O)Nc2c3c(nn2-c2cccc(Cl)c2)CS(=O)(=O)C3)cc1` yielded an inhibition of 0%.
With `c1ccc(-c2cc(CSc3nc4ccccc4[nH]3)on2)cc1` the inhibition was 0%.
With `COc1ccc(NC(=O)CCS(=O)(=O)c2ccc(OC)cc2)cc1` the inhibition was 0%.
Molecule `CCN(CC)c1ccc2c(C)c(-c3ccc(N)cc3)c(=O)oc2c1` has an inhibition of 10%.
With `COC(=O)c1cc(OC)c(OCc2cc(C(=O)OC)oc2C)c(OC)c1` the inhibition was 2%.
In the case of `CCOC(=O)CSC1=C(C#N)C(=O)NC(c2ccc(OC)c(OC)c2)S1` (stereo not given), the inhibition is reported as 16%.
Molecule `CC(C)CC(=O)N1CCN(S(=O)(=O)c2ccc(F)cc2)CC1` has an inhibition of 0%.
`CC(C)(C)OC(=O)N1CCCC1C(=O)NC(Cc1ccccc1)C(=O)O` (stereo not drawn) (Boc-Pro-Phe-OH; configuration not given here) showed an inhibition of 4%.
In the case of `Cc1cc(C)cc(N(CC(=O)Nc2cccc(C)n2)S(=O)(=O)c2c(C)noc2C)c1`, the inhibition is reported as 0%.
For `CC(=O)O[C@]1(C(C)=O)CC[C@H]2[C@@H]3C[C@H](C)C4=CC(=O)CC[C@]4(C)[C@H]3CC[C@@]21C`, the inhibition was 0%.
Work on `O=C(CNS(=O)(=O)c1ccccc1)NCc1ccccn1` yielded an inhibition of 9%.
With `CCOc1ccc2[nH]c(=O)c(C(c3nnnn3Cc3ccco3)N3CCC(C)CC3)cc2c1` (stereo not given) the inhibition was 0%.
`COc1cccc2cc(C(=O)N3CCN(c4ccc(C)cc4C)CC3)c(=O)oc12` gave an inhibition of 0%.
For `Fc1ccc(-c2nnc3ccc(N4CCCC4)nn23)cc1`, the inhibition was 1%.
For `O=C(Nc1ccc(N2CCOCC2)c(F)c1)c1ccncc1`, the inhibition was 0%.
`COCCNC(=O)c1ccc(CS(=O)(=O)c2c(Cl)cccc2Cl)o1` showed an inhibition of 0%.
Work on `COC(=O)c1sccc1NC(=O)c1ccco1` yielded an inhibition of 1%.
In the case of `COc1ccc(C(=O)N2CCN(C3CCCCC3)CC2)c(OC)c1`, the inhibition is reported as 0%.
In the case of `CN(C)CCOc1ccccc1Cc1ccccc1`, the inhibition is reported as 0%.
`Cc1cc(C(=O)N2CCN(c3ncccn3)CC2)cs1` gave an inhibition of 4%.

Reference: PubChem BioAssay
